# In the supplement of paper PMC4022240:
# ± gives the standard deviation.
# T1: HaloTag-ATRX ADD domain (163-292)
# T1 chain: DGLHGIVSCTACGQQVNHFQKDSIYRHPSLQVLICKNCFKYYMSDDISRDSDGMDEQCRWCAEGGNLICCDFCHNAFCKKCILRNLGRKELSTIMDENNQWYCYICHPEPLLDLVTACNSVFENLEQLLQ
# Columns and labels:
# Assay in all cases: peptide microarray binding signal (635 nm), min-max normalized on array (fraction of array maximum); higher = stronger binding
# Conditions in all cases: peptide region: H3 112-124
# [1] = target: T1, HaloTag-ATRX ADD domain (163-292)
# Procedure, shortened: (§1)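 Binding signal is the mean intensity of triplicate spots, min-max scaled within each library. Histone 13-mer peptide–cellulose conjugates were spotted in triplicate on nitrocellulose with a Cy3 tracer and blocked overnight at 4°C. Probing lasted 1 h at 4°C, either with biotin-labelled HaloTag reader fusions (10 nM to 1 μM) and streptavidin-Alexa Fluor 647 or with rabbit histone antibodies (1:10,000 to 1:2,000) and anti-rabbit Alexa 647. An Axon GenePix 4000B read signal at 635 nm and misprints at 532 nm.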
# [2] = target: HaloTag-ING2 PHD (mouse Ing2 200-280)
# Procedure, shortened: as §1
# [3] = target: anti-H3K4me3 antibody ab8580
# Procedure, shortened: as §1
# [4] = target: anti-H3K9me3 antibody ab8898
# Procedure, shortened: as §1
# [5] = peptide modifications: H3K115me2 H3K122me1, binder concentration: 1:2,000 dilution
# [6] = peptide modifications: H3K115me2 H3K122me1, binder concentration: 1:10,000 dilution
# [7] = peptide modifications: H3K115me3 H3R116me2s, binder concentration: 1:2,000 dilution
# [8] = peptide modifications: H3K115me3 H3R116me2s, binder concentration: 1:10,000 dilution
# [9] = peptide modifications: H3K115me3 H3R116me2a, binder concentration: 1:2,000 dilution
# [10] = peptide modifications: H3K115me3 H3R116me2a, binder concentration: 1:10,000 dilution
# [11] = peptide modifications: H3K115me1 H3R116me2s, binder concentration: 1:2,000 dilution
# [12] = peptide modifications: H3K115me1 H3R116me2s, binder concentration: 1:10,000 dilution
# [13] = peptide modifications: H3K115me3 H3K122me3, binder concentration: 1:2,000 dilution
# [14] = peptide modifications: H3K115me3 H3K122me3, binder concentration: 1:10,000 dilution
# [15] = peptide modifications: H3K115me1 H3R116me2a, binder concentration: 1:2,000 dilution
# [16] = peptide modifications: H3K115me1 H3R116me2a, binder concentration: 1:10,000 dilution
# [17] = peptide modifications: H3K115me3 H3R116cit, binder concentration: 1:2,000 dilution
# [18] = peptide modifications: H3K115me3 H3R116cit, binder concentration: 1:10,000 dilution
# [19] = peptide modifications: H3K115me2 H3R116cit, binder concentration: 1:2,000 dilution
# [20] = peptide modifications: H3K115me2 H3R116cit, binder concentration: 1:10,000 dilution
# [21] = peptide modifications: H3K115me3 H3K122ac, binder concentration: 1:2,000 dilution
# [22] = peptide modifications: H3K115me3 H3K122ac, binder concentration: 1:10,000 dilution
# [23] = peptide modifications: H3K115me3 H3R116me1, binder concentration: 1:2,000 dilution
# [24] = peptide modifications: H3K115me3 H3R116me1, binder concentration: 1:10,000 dilution
binder,measurement,setting,value
IHAKRVTIMPKDI [H3 112-124 I H A Kme2 R V T I M P Kme D I],peptide microarray binding signal,"[1]; peptide modifications: H3K115me2 H3K122me1, binder concentration: 50 nM",0.00398 ± 8.3e-05
same,peptide microarray binding signal,"[1]; peptide modifications: H3K115me2 H3K122me1, binder concentration: 500 nM",0.00852 ± 0.00012
same,peptide microarray binding signal,"[2]; peptide modifications: H3K115me2 H3K122me1, binder concentration: 10 nM",0.0224 ± 0.00092
same,peptide microarray binding signal,"[2]; peptide modifications: H3K115me2 H3K122me1, binder concentration: 100 nM",0.0286 ± 0.0023
same,peptide microarray binding signal,[3]; [5],0.0024 ± 0.00012
same,peptide microarray binding signal,[3]; [6],0.002853 ± 2.4e-05
same,peptide microarray binding signal,[4]; [5],0.0016 ± 2.9e-05
same,peptide microarray binding signal,[4]; [6],0.001441 ± 1.4e-05
IHAKRVTIMPKDI [H3 112-124 I H A Kme3 Rme2s V T I M P K D I],peptide microarray binding signal,"[1]; peptide modifications: H3K115me3 H3R116me2s, binder concentration: 50 nM",0.00351 ± 6.2e-05
same,peptide microarray binding signal,"[1]; peptide modifications: H3K115me3 H3R116me2s, binder concentration: 500 nM",0.00576 ± 0.00044
same,peptide microarray binding signal,"[2]; peptide modifications: H3K115me3 H3R116me2s, binder concentration: 10 nM",0.0107 ± 0.00099
same,peptide microarray binding signal,"[2]; peptide modifications: H3K115me3 H3R116me2s, binder concentration: 100 nM",0.0126 ± 0.0027
same,peptide microarray binding signal,[3]; [7],0.00608 ± 0.0018
same,peptide microarray binding signal,[3]; [8],0.0069 ± 0.00085
same,peptide microarray binding signal,[4]; [7],0.0055 ± 0.00076
same,peptide microarray binding signal,[4]; [8],0.00386 ± 0.00058
IHAKRVTIMPKDI [H3 112-124 I H A Kme3 Rme2a V T I M P K D I],peptide microarray binding signal,"[1]; peptide modifications: H3K115me3 H3R116me2a, binder concentration: 50 nM",0.00345 ± 4.9e-05
same,peptide microarray binding signal,"[1]; peptide modifications: H3K115me3 H3R116me2a, binder concentration: 500 nM",0.00524 ± 0.00015
same,peptide microarray binding signal,"[2]; peptide modifications: H3K115me3 H3R116me2a, binder concentration: 10 nM",0.0172 ± 0.00022
same,peptide microarray binding signal,"[2]; peptide modifications: H3K115me3 H3R116me2a, binder concentration: 100 nM",0.0232 ± 0.0011
same,peptide microarray binding signal,[3]; [9],0.00885 ± 0.0017
same,peptide microarray binding signal,[3]; [10],0.00451 ± 0.00052
same,peptide microarray binding signal,[4]; [9],0.00763 ± 0.0013
same,peptide microarray binding signal,[4]; [10],0.00467 ± 0.00017
IHAKRVTIMPKDI [H3 112-124 I H A Kme Rme2s V T I M P K D I],peptide microarray binding signal,"[1]; peptide modifications: H3K115me1 H3R116me2s, binder concentration: 50 nM",0.00257 ± 2.3e-05
same,peptide microarray binding signal,"[1]; peptide modifications: H3K115me1 H3R116me2s, binder concentration: 500 nM",0.00552 ± 0.00018
same,peptide microarray binding signal,"[2]; peptide modifications: H3K115me1 H3R116me2s, binder concentration: 10 nM",0.004 ± 0.00015
same,peptide microarray binding signal,"[2]; peptide modifications: H3K115me1 H3R116me2s, binder concentration: 100 nM",0.00716 ± 0.00083
same,peptide microarray binding signal,[3]; [11],0.000906 ± 2.8e-05
same,peptide microarray binding signal,[3]; [12],0.00137 ± 1.3e-05
same,peptide microarray binding signal,[4]; [11],0.00156 ± 0.00014
same,peptide microarray binding signal,[4]; [12],0.00127 ± 1.3e-05
IHAKRVTIMPKDI [H3 112-124 I H A Kme3 R V T I M P Kme3 D I],peptide microarray binding signal,"[1]; peptide modifications: H3K115me3 H3K122me3, binder concentration: 50 nM",0.00652 ± 0.00013
same,peptide microarray binding signal,"[1]; peptide modifications: H3K115me3 H3K122me3, binder concentration: 500 nM",0.014 ± 0.00024
same,peptide microarray binding signal,"[2]; peptide modifications: H3K115me3 H3K122me3, binder concentration: 10 nM",0.08 ± 0.013
same,peptide microarray binding signal,"[2]; peptide modifications: H3K115me3 H3K122me3, binder concentration: 100 nM",0.133 ± 0.011
same,peptide microarray binding signal,[3]; [13],0.0798 ± 0.017
same,peptide microarray binding signal,[3]; [14],0.0823 ± 0.0064
same,peptide microarray binding signal,[4]; [13],0.0648 ± 0.013
same,peptide microarray binding signal,[4]; [14],0.0227 ± 0.0026
IHAKRVTIMPKDI [H3 112-124 I H A Kme Rme2a V T I M P K D I],peptide microarray binding signal,"[1]; peptide modifications: H3K115me1 H3R116me2a, binder concentration: 50 nM",0.005172 ± 3.7e-05
same,peptide microarray binding signal,"[1]; peptide modifications: H3K115me1 H3R116me2a, binder concentration: 500 nM",0.0151 ± 0.00091
same,peptide microarray binding signal,"[2]; peptide modifications: H3K115me1 H3R116me2a, binder concentration: 10 nM",0.0102 ± 0.00057
same,peptide microarray binding signal,"[2]; peptide modifications: H3K115me1 H3R116me2a, binder concentration: 100 nM",0.0244 ± 0.0083
same,peptide microarray binding signal,[3]; [15],0.00434 ± 0.00096
same,peptide microarray binding signal,[3]; [16],0.00297 ± 8.7e-05
same,peptide microarray binding signal,[4]; [15],0.0064 ± 0.00053
same,peptide microarray binding signal,[4]; [16],0.00317 ± 0.00013
IHAKRVTIMPKDI [H3 112-124 I H A Kme3 Rcit V T I M P K D I],peptide microarray binding signal,"[1]; peptide modifications: H3K115me3 H3R116cit, binder concentration: 50 nM",0.00821 ± 0.00022
same,peptide microarray binding signal,"[1]; peptide modifications: H3K115me3 H3R116cit, binder concentration: 500 nM",0.0148 ± 0.00063
same,peptide microarray binding signal,"[2]; peptide modifications: H3K115me3 H3R116cit, binder concentration: 10 nM",0.0661 ± 0.012
same,peptide microarray binding signal,"[2]; peptide modifications: H3K115me3 H3R116cit, binder concentration: 100 nM",0.0923 ± 0.011
same,peptide microarray binding signal,[3]; [17],0.0677 ± 0.0083
same,peptide microarray binding signal,[3]; [18],0.058 ± 0.0049
same,peptide microarray binding signal,[4]; [17],0.0746 ± 0.0023
same,peptide microarray binding signal,[4]; [18],0.0265 ± 0.00085
IHAKRVTIMPKDI [H3 112-124 I H A Kme2 Rcit V T I M P K D I],peptide microarray binding signal,"[1]; peptide modifications: H3K115me2 H3R116cit, binder concentration: 50 nM",0.00386 ± 8.5e-05
same,peptide microarray binding signal,"[1]; peptide modifications: H3K115me2 H3R116cit, binder concentration: 500 nM",0.008 ± 0.00037
same,peptide microarray binding signal,"[2]; peptide modifications: H3K115me2 H3R116cit, binder concentration: 10 nM",0.0196 ± 0.00092
same,peptide microarray binding signal,"[2]; peptide modifications: H3K115me2 H3R116cit, binder concentration: 100 nM",0.0271 ± 0.0013
same,peptide microarray binding signal,[3]; [19],0.00257 ± 8.7e-05
same,peptide microarray binding signal,[3]; [20],0.00211 ± 6.7e-05
same,peptide microarray binding signal,[4]; [19],0.00118 ± 5.6e-05
same,peptide microarray binding signal,[4]; [20],0.00133 ± 4e-05
IHAKRVTIMPKDI [H3 112-124 I H A Kme3 R V T I M P Kac D I],peptide microarray binding signal,"[1]; peptide modifications: H3K115me3 H3K122ac, binder concentration: 50 nM",0.00408 ± 6.9e-05
same,peptide microarray binding signal,"[1]; peptide modifications: H3K115me3 H3K122ac, binder concentration: 500 nM",0.00905 ± 0.0013
same,peptide microarray binding signal,"[2]; peptide modifications: H3K115me3 H3K122ac, binder concentration: 10 nM",0.0419 ± 0.0077
same,peptide microarray binding signal,"[2]; peptide modifications: H3K115me3 H3K122ac, binder concentration: 100 nM",0.0725 ± 0.024
same,peptide microarray binding signal,[3]; [21],0.0222 ± 0.0067
same,peptide microarray binding signal,[3]; [22],0.0228 ± 0.0068
same,peptide microarray binding signal,[4]; [21],0.0259 ± 0.0045
same,peptide microarray binding signal,[4]; [22],0.0117 ± 0.0018
IHAKRVTIMPKDI [H3 112-124 I H A Kme3 Rme V T I M P K D I],peptide microarray binding signal,"[1]; peptide modifications: H3K115me3 H3R116me1, binder concentration: 50 nM",0.0052 ± 0.00018
same,peptide microarray binding signal,"[1]; peptide modifications: H3K115me3 H3R116me1, binder concentration: 500 nM",0.00929 ± 0.00049
same,peptide microarray binding signal,"[2]; peptide modifications: H3K115me3 H3R116me1, binder concentration: 10 nM",0.0491 ± 0.0085
same,peptide microarray binding signal,"[2]; peptide modifications: H3K115me3 H3R116me1, binder concentration: 100 nM",0.07016 ± 0.00021
same,peptide microarray binding signal,[3]; [23],0.0275 ± 0.0037
same,peptide microarray binding signal,[3]; [24],0.0305 ± 0.0067
same,peptide microarray binding signal,[4]; [23],0.0215 ± 0.0033
same,peptide microarray binding signal,[4]; [24],0.0113 ± 0.0013
